# PubChem BioAssay (EPA / NIEHS)
# Results filed as inconclusive are left out. Active and inactive are the calls of the source. How the source made its calls: active means hit-call score of the fitted dose curve at least 0.9, where 1 is the maximum; inconclusive means response in the unintended direction; inactive means score below 0.9.
# Experiments:
# [1] = ACEA_AR_antagonist_AUC_viability: ACEA Biosciences xCELLigence Real-Time Cell Analysis on Androgen Receptor Antagonism for Viability (AID 2283776);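 further: 22Rv1 human prostate cancer cells growing on impedance electrode plates; area under impedance growth curve at 80 h after dosing as viability; hits lower the growth signal relative to DMSO meaning cytotoxicity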
# Outline: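 Viability endpoint from label-free cell-index monitoring: 22Rv1 cultures treated with an eight-point 1:4 dilution series starting at 100 uM final, AUC at 80 h fitted against DMSO.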
# [2] = ACEA_ER_AUC_viability: ACEA Biosciences xCELLigence Real-Time Cell Analysis on Estrogen Receptor Agonism for Viability (AID 2283782);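 further: continuous compound exposure with impedance area under curve over 80 h; hit means loss of impedance signal meaning reduced cell growth or viability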
# Outline: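 T-47D; phenol red-free RPMI1640 + 10% CS-FBS; 8 conc., 1:4 serial, max 100 uM final, ≤0.5% DMSO; n = 2; continuous exposure; impedance monitored to 80 h post-dose; AUC vs DMSO.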
# [3] = STM_H9_NormalizedViability: Cytotoxicity Assessment at 120 hours in the Stemina devTOX quickPredict H9 human embryonic stem cell (hESC)-based Assay (AID 2283784)
# Outline: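 Undifferentiated H9 hESCs kept pluripotent were exposed to compound, with media and chemical replaced every 24h. CellTiter-Fluor protease-substrate fluorescence was background-corrected and normalized per plate to the 0.1% DMSO vehicle; signal loss indicates reduced viability.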
# [4] = ACEA_AR_agonist_AUC_viability: ACEA Biosciences xCELLigence Real-Time Cell Analysis on Androgen Receptor Agonism for Viability (AID 2283775);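 on AC50: viability read 80 hours after compound addition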
# Outline: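 Read-out is area under the impedance curve at 80 h post-dose in 22Rv1 cells, with DMSO as baseline and signal loss taken as reduced viability. Compounds ran in duplicate from 100 uM final.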
# [5] = molecular target: AR (gene 367) (UniProt P10275); test: ACEA_AR_agonist_80hr: ACEA Biosciences xCELLigence Real-Time Cell Analysis on Androgen Receptor Agonism for Proliferation (AID 2283783);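 further: hits increase impedance growth signal above DMSO baseline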
# Outline: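 Androgen-driven proliferation in 22Rv1 cells is tracked as electrical impedance, taken 80 h after continuous exposure to compound (eight concentrations, 1:4 steps, maximum 100 uM final). Activity is fitted in the positive direction with DMSO as baseline.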
# [6] = molecular target: AR (gene 367) (UniProt P10275); test: ACEA_AR_antagonist_80hr: ACEA Biosciences xCELLigence Real-Time Cell Analysis on Androgen Receptor Antagonism for Proliferation (AID 2283787);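 further: 22Rv1 human prostate cancer cells with growth followed by electrical impedance; hits lower the impedance growth signal relative to DMSO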
# Outline: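 Growth-kinetic antagonist readout in 22Rv1 cells, taken 80 h after continuous compound exposure. Activity fitted as signal loss relative to DMSO negative control.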
# [7] = molecular target: Estrogen receptor beta (Homo sapiens) (UniProt Q92731); test: ATG_hERb_XSP1: Attagene TRANS-FACTORIAL Multi-Species (XSP1) HepG2 Assay for human Estrogen Receptor (ESR2) (AID 2283788)
# Outline: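 Measured endpoint is transcriptional gain of signal from a GAL4-UAS reporter controlled by chimeric ERβ in HepG2 liver cells. Exposure lasts 24 h alongside 3 nM 6-alpha-fluorotestosterone, with DMSO as negative control.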
# [8] = ATG_M_06_XSP1: Attagene TRANS-FACTORIAL Multi-Species (XSP1) HepG2 Assay for M06 Transcription Factor (Internal Marker) (AID 2283790)
# Outline: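 Transfected HepG2 multi-reporter system treated 24 h in the presence of 3 nM 6-alpha-fluorotestosterone. The M06 internal marker transcript was quantified by RT-PCR with capillary electrophoresis as a background control, and gain of signal was scored versus DMSO.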
# [9] = ATG_M_61_XSP1: Attagene TRANS-FACTORIAL Multi-Species (XSP1) HepG2 Assay for M61 Transcription Factor (Internal Marker) (AID 2283797)
# Outline: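 HepG2 cells transiently transfected with multiplexed GAL4-driven reporter units, dosed 24 h with 3 nM 6-alpha-fluorotestosterone present. Reporter mRNA quantified by RT-PCR, 6-FAM labelling, HpaI digestion and capillary electrophoresis; internal-marker background control, gain of signal versus DMSO.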
# [10] = ATG_M_32_XSP1: Attagene TRANS-FACTORIAL Multi-Species (XSP1) HepG2 Assay for M32 Transcription Factor (Internal Marker) (AID 2283799)
# Outline: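 HepG2 cells transiently transfected with multi-species TRANS reporter units, dosed 24 h with 3 nM 6-alpha-fluorotestosterone present. Internal-marker reporter mRNA quantified by RT-PCR and capillary electrophoresis; positive-direction fit versus DMSO.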
# [11] = molecular target: Peroxisome proliferator-activated receptor gamma (Homo sapiens) (UniProt P37231); test: ATG_hPPARg_XSP1: Attagene TRANS-FACTORIAL Multi-Species (XSP1) HepG2 Assay for human Peroxisome Proliferator-activated Receptor gamma (PPARg) (AID 2283800)
# Outline: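 HepG2 cells transiently transfected with GAL4-UAS reporter units carrying chimeric NR-Gal4 proteins; 3 nM 6-alpha-fluorotestosterone present. After 24 h dosing, reporter mRNA quantified by RT-PCR and capillary electrophoresis; gain of signal relative to DMSO.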
# [12] = molecular target: mouse Peroxisome Proliferator-activated Receptor gamma (PPARg), Pparg (gene 19016) (UniProt P37238); test: ATG_mPPARg_XSP1: Attagene TRANS-FACTORIAL Multi-Species (XSP1) HepG2 Assay for mouse Peroxisome Proliferator-activated Receptor gamma (PPARg) (AID 2283802)
# Outline: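 HepG2 cells transiently transfected with GAL4-UAS reporter units driven by mouse PPARg–GAL4 chimera; 3 nM 6-alpha-fluorotestosterone present. After 24 h dosing, reporter mRNA quantified by RT-PCR, fluorescent labelling and capillary electrophoresis; gain of signal versus DMSO.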
# Chain of AR (gene 367) (P10275 whole entry, looked up): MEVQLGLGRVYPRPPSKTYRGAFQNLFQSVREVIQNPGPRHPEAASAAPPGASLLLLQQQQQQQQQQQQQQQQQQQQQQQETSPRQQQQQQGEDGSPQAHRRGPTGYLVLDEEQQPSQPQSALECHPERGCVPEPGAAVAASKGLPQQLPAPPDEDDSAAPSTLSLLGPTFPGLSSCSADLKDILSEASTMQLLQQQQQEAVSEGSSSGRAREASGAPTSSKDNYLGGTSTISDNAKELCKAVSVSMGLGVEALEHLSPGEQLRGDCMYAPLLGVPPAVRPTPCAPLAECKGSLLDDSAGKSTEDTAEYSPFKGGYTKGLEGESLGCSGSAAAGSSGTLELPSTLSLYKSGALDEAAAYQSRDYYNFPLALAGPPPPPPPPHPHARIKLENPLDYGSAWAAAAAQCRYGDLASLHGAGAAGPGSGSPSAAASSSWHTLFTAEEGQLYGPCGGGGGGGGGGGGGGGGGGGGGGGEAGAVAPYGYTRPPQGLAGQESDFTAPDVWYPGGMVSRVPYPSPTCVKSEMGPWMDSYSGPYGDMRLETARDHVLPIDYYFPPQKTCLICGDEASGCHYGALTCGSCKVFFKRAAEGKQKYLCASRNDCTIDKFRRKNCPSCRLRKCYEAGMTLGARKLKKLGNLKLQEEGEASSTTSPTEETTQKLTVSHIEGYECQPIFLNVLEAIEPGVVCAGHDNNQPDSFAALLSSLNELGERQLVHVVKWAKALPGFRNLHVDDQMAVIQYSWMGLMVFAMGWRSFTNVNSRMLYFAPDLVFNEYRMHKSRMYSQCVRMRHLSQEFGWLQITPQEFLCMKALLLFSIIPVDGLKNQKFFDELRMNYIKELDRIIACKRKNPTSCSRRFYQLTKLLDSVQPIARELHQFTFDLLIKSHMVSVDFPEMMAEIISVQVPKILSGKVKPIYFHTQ
# Chain of mouse Peroxisome Proliferator-activated Receptor gamma (PPARg), Pparg (gene 19016) (P37238 whole entry, looked up, the tested form may be a part): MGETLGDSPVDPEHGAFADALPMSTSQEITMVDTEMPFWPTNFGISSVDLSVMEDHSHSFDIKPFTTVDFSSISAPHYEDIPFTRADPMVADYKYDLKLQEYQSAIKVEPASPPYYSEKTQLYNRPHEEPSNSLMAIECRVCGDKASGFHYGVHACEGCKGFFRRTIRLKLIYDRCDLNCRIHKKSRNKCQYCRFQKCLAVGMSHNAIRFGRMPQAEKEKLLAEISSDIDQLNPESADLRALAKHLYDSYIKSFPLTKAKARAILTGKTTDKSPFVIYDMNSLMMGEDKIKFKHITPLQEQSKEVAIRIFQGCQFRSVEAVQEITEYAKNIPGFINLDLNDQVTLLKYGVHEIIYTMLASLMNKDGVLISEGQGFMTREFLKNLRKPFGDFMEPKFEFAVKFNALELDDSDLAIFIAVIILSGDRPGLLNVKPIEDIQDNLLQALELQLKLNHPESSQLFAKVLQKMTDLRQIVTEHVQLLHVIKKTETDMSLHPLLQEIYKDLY
# Chain of Estrogen receptor beta (Homo sapiens) (Q92731 whole entry, looked up, the tested form may be a part): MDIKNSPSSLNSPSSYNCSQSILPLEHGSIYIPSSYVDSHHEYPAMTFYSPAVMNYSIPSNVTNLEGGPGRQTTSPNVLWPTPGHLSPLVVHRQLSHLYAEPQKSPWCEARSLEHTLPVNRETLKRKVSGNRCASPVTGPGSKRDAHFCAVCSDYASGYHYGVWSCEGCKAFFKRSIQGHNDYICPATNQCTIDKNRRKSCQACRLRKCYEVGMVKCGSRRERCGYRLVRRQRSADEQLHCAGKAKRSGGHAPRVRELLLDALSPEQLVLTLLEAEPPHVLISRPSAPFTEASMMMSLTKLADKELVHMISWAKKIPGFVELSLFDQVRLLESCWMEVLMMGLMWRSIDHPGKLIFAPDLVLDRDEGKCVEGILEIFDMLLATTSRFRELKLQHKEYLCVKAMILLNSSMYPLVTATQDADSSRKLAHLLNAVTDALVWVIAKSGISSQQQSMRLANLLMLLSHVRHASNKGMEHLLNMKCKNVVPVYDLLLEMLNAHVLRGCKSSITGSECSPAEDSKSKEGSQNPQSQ
# Chain of Peroxisome proliferator-activated receptor gamma (Homo sapiens) (P37231 whole entry, looked up, the tested form may be a part): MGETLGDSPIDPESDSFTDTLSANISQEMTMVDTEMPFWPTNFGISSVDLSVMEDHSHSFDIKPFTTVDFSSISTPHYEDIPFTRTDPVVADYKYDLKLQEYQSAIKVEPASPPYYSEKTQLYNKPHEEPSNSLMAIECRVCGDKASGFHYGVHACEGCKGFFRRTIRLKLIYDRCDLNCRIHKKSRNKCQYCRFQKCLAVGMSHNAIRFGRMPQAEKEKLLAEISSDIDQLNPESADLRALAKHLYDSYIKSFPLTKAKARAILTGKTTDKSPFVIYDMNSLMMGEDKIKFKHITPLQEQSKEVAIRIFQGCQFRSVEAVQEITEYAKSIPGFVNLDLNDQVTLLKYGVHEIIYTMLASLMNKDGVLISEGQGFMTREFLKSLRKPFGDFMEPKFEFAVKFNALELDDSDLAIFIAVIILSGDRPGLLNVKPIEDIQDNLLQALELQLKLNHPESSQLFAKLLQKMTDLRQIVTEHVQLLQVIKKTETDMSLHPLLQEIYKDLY
compound,measurement,setting,value
CN(C)C(=O)Nc1cccc(C(F)(F)F)c1,outcome,[1],inactive
same,outcome,[2],inactive
same,outcome,[3],inactive
Cc1nn(-c2cc(NS(C)(=O)=O)c(Cl)cc2Cl)c(=O)n1C(F)F,outcome,[4],inactive
same,outcome,[1],inactive
same,outcome,[5],inactive
same,outcome,[3],inactive
CCOP(=S)(OCC)SCCSCC,AC50,[4],78.1 µM (active)
same,AC50,[1],80.6 µM (active)
same,outcome,[3],inactive
Cc1ccn2nc(S(=O)(=O)Nc3c(F)cccc3F)nc2n1,outcome,[4],inactive
same,outcome,[1],inactive
same,outcome,[3],inactive
CCCCOC(=O)c1ccccc1C(=O)O,outcome,[4],inactive
same,outcome,[1],inactive
same,outcome,[2],inactive
same,outcome,[6],inactive
CCc1cccc(CC)c1N(COC)C(=O)CCl,AC50,[4],50 µM (active)
same,AC50,[1],50 µM (active)
same,outcome,[2],inactive
same,AC50,[6],63.9 µM (active)
CCNc1nc(Cl)nc(NC(C)(C)C#N)n1,AC50,[1],27 µM (active)
N#CSCSC#N,AC50,[4],7.42 µM (active)
same,AC50,[1],7.39 µM (active)
same,AC50,[2],6.97 µM (active)
same,AC50,[3],20.5 µM (active)
same,AC50,[6],11.7 µM (active)
Nc1nc(N)nc(NC2CC2)n1,outcome,[1],inactive
same,outcome,[2],inactive
CCCOc1nn(C(=O)NS(=O)(=O)c2ccccc2C(=O)OC)c(=O)n1C,outcome,[4],inactive
same,outcome,[1],inactive
same,outcome,[5],inactive
same,outcome,[6],inactive
Nc1c(Cl)cc([N+](=O)[O-])cc1Cl,AC50,[4],58.4 µM (active)
same,AC50,[1],50 µM (active)
same,AC50,[6],50 µM (active)
CCC(=NOC/C=C/Cl)C1=C(O)CC(C2CCOCC2)CC1=O (stereo not drawn),outcome,[4],inactive
same,outcome,[2],inactive
same,outcome,[3],inactive
COc1ccc(C(=CC(=O)N2CCOCC2)c2ccc(Cl)cc2)cc1OC,outcome,[4],inactive
same,AC50,[1],15.2 µM (active)
same,outcome,[2],inactive
same,AC50,[6],15.8 µM (active)
CCOP(=S)(OCC)OC(Cl)C(Cl)(Cl)Cl (stereo not drawn),AC50,[2],76.4 µM (active)
COc1cccc(C(=O)NN(C(=O)c2cc(C)cc(C)c2)C(C)(C)C)c1C,AC50,[1],76.4 µM (active)
same,outcome,[2],inactive
CCC(=O)Nc1ccc(Cl)c(Cl)c1,outcome,[4],inactive
same,AC50,[1],20.7 µM (active)
same,AC50,[6],20 µM (active)
CCOP(=O)(SC(C)CC)N1CCSC1=O (stereo not drawn),outcome,[1],inactive
C#CCC1=C(C)C(OC(=O)C2C(C=C(C)C)C2(C)C)CC1=O (stereo not drawn),AC50,[4],67.2 µM (active)
same,AC50,[1],49.8 µM (active)
same,AC50,[2],49.8 µM (active)
same,outcome,[7],inactive
same,outcome,[8],inactive
same,outcome,[9],inactive
same,outcome,[10],inactive
same,AC50,[11],27.2 µM (active)
same,AC50,[12],26.7 µM (active)
O=c1ccc(=O)[nH][nH]1,outcome,[2],inactive
COc1cc(OC)nc(Sc2cccc(Cl)c2C(=O)O)n1,outcome,[1],inactive
CC(C)=CC1C(C(=O)OCN2C(=O)C3=C(CCCC3)C2=O)C1(C)C (stereo not drawn),AC50,[4],44 µM (active)
same,AC50,[1],48.1 µM (active)
same,outcome,[5],inactive
same,AC50,[6],69.8 µM (active)
CCCSP(=O)(OCC)SCCC,outcome,[4],inactive
same,AC50,[1],28.8 µM (active)
same,AC50,[6],34 µM (active)
